# Hits are enriched below; roughly 1.8% of the tested compounds scored in any of these assays.
# TSHR antag: human thyrotropin receptor antagonism; TSHR-expressing cells, TSH-stimulated cAMP HTRF, 2 h; hits give low values; activity change, negative = inhibition, % at 11.5 µM; actives 0.2% (n = 330,000); AID 504810;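 active means activity change below a set negative limit, meaning inhibition stronger than a set level, cut at about -70% in these data; inconclusive means activity change between two set negative limits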
# Target sequence (P16473 whole entry, looked up): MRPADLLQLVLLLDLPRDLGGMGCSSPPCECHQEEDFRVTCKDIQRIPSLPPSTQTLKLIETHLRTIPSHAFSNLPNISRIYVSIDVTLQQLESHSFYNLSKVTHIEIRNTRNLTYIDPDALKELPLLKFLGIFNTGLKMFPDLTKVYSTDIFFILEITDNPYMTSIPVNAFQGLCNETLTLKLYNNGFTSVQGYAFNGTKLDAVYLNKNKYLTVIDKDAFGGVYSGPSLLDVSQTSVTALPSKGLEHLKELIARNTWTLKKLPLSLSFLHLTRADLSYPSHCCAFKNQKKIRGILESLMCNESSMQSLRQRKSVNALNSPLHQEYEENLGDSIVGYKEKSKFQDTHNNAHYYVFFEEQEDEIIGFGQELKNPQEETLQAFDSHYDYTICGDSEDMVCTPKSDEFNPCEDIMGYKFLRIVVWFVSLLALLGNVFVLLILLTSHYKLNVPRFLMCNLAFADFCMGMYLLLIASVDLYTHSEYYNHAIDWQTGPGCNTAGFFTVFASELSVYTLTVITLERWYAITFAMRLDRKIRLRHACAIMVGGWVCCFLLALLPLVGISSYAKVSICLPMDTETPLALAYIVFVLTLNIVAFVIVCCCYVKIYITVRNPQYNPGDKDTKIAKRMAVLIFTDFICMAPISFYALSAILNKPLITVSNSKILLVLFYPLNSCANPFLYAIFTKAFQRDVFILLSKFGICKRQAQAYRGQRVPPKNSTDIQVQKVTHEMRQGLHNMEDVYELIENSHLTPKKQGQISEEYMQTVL
#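 Cell-based HTRF cAMP assay; TSHR cells + compound, TSH EC80 (4nM final), 2 h, 37 deg C. Lysis with anti-cAMP cryptate and cAMP-d2, 30 min RT, read 665/620 nm.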
# GLP1R cytotox: cytotoxicity counter-screen for GLP-1 receptor inverse agonists | HEK293 cAMP-luciferase reporter cells, luminescence, 24 h | Potency, µM (doses to about 38.3 µM), usual class: inhibitors | actives 0.13% (n = 410,000) | AID 624418;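 further: loss of luciferase light is scored as toxicity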
#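 To flag toxic compounds, the library was rerun on cells for 24 hr at 37 deg C and 5% CO2. Viability-linked luminescence was captured 12 min after adding luciferase detection reagent.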
# GLP-1R inv ag: inverse agonists of human GLP-1 receptor; HEK293 GLP-1R CRE-luciferase, luminescence, 24 h; GLP-1R form is constitutively active; Potency, µM (doses to about 38.3 µM), actives largely listed as inhibitors; actives 1.6% (n = 410,000); AID 624417; further: nearly all actives have a fitted effect of over 55% in size
#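 Seeding at 200 cells/uL, 12 h culture, 24 hr compound treatment, then luciferase reagent and a luminescence read; cells are HEK293 stably expressing a constitutively active GLP-1R plus cAMP-responsive luciferase.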
# PTHR1 agonist: activates the human parathyroid hormone receptor PTHR1. HEK293 GP2 PTHR1 cells, GloSensor cAMP luminescence, 1 h. actives 0.075% (n = 410,000). Potency, µM (highest dose often 115 µM), usual class: activators. Q03431; further: nearly all actives have a fitted effect of over 55% in size
#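 HEK-293-derived GP2 cells expressing PTHR1 and a GloSensor cAMP reporter, 3,000/well, plated overnight, given luciferin plus IBMX (each 0.5 mM as added) for 1 h at 37 °C, then compound for 1 h at 37 °C. Luminescence was read after 15 min at room temperature.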
# GLP-1R agonist: agonists of human GLP-1 receptor; HEK293 GLP-1R CRE-luciferase, luminescence, 4-6 h; cells express a hypersensitive GLP-1R form; Potency, µM (titrated, usually from 45.6 µM), hits mostly activators; actives 0.007% (n = 380,000); AID 624172
# Numbers stand for hits; 0 = inactive; ? = inconclusive; - = no result shown; [ ] = remark or other dose. Unless noted, the call rests on the fitted dose curve; in most records, active means well fitted curve in the direction sought with a large enough effect; inconclusive means small, poorly fitted or top-dose-only effect, or another doubt; inactive means no such curve, though single readings can be large; an effect the other way counts as inactive or inconclusive.
SMILES,TSHR antag,GLP1R cytotox,GLP-1R inv ag,PTHR1 agonist,GLP-1R agonist
Cc1cc(NC(=O)c2sc(Nc3ccc(F)c(Cl)c3)nc2N)no1,0,0[7.66 µM],0[7.66 µM],0,0
CCOc1ccccc1CNC(=O)c1cc(-c2ccc(Cl)s2)nc2ccccc12,-,0,0,0,-
CC(=Nc1ccc(C)cc1)c1sc2ccccc2c1O,0,0,13µM,0,0
CN1CCC(N(C)S(=O)(=O)c2ccc(NC(=O)COc3ccc(Br)cc3Cl)cc2)CC1,0,?,2µM,?,0
COc1ccccc1CNC(=O)C(=O)NCC(c1cccnc1)N1CCN(c2ccccc2)CC1 (centres undefined),-,0,0,0,-
CC1CN(C(=O)c2ccccc2OCc2ccc(Cl)cc2Cl)CC(C)O1 (centres undefined),0,0,10µM,0,0
c1cnc2cc3c(cc2n1)[C@@H]1CNC[C@@H]3C1,-,-,-,-,0
CC(C)(C)c1ccc(C2CC2C(=O)N/N=C\c2ccc[nH]2)cc1 (centres undefined),0,?,1.12µM,0,0
O=C(CSc1nnc(Nc2ccccc2F)s1)Nc1cccc(S(=O)(=O)N2CCCCC2)c1,0,0,10µM,0,0
COc1cccc(NC(=O)Cc2ccccc2)c1,0,0,0,0,0
Cc1ccc(C(=O)n2nc(C)c(S(=O)(=O)N3CCOCC3)c2C)cc1C,-,0,0,0,0
CC(=O)N1N=C(c2ccc(Br)cc2)CC1c1cccc([N+](=O)[O-])c1 (centres undefined),-,0,11µM,0,0
O=C(Nc1ccc(S(=O)(=O)N2CCCC2)cc1)Nc1ccc(F)cc1F,-,0,?,0,0
CCOC(=O)c1sc(=S)n(-c2ccccc2)c1C,0,0,0,0,0
CC(C)CN=C(NS(=O)(=O)c1ccccc1)C(Cl)(Cl)Cl,0,0,7.9µM,0,0
CCN(CCCNC(=O)Cn1ncc2c([nH]c3ccc(C)cc32)c1=O)c1cccc(C)c1,-133,0,0,0,0
Cn1c(=O)c2c(-c3ccc(Br)cc3)n(Cc3ccc(F)cc3)cc2n(C)c1=O,-,0,?,0,-
CC(C)Cc1nc(N2CCN(C(=O)c3ccco3)CC2)c(C#N)c2c1CCCC2,0,0,8.9µM,0,0
O=C1NC[C@H](c2ccccc2)OC(=O)[C@H](Cc2ccc(F)cc2)C/C=C\C[C@H]1CC(=O)N(CCO)Cc1ccccc1,0,0,5.6µM,0,0
CCC(C)NCCCOc1ccc(Cl)cc1C(C)(C)C (centres undefined),0,0,0,0,0
CC(C)Oc1ccc(C(=O)/C(=C\c2cccs2)c2nc3ccccc3o2)cc1,0,0,7.1µM,0,0
COc1ccc(-n2ncc3c(NC4CCCC4)ncnc32)cc1,-,0,7.94µM,0,-
Cc1cc(C)c(C)c(S(=O)(=O)N2CCC(C(=O)N3CCN(c4ccc(F)cc4)CC3)CC2)c1C,-,0,5.01µM,0,0
CCc1nc2ccc(C(=O)NCCc3c[nH]c4ccccc34)cn2c1N(C=O)CCC(C)C,-,?,5.6µM,0,0
CCN(CC)C(C(=O)Nc1ccc(C(C)C)cc1)c1ccc2c(c1)OCO2 (centres undefined),0,?,7.08µM,0,0
SMILES,TSHR antag,GLP1R cytotox,GLP-1R inv ag,PTHR1 agonist,GLP-1R agonist
Nc1c(-c2nc(-c3cccs3)no2)nnn1-c1cccc(Cl)c1,-,0,0,0,-
CCc1cccc(NC(=O)c2ccc3c(c2)c(C)c(C)n3Cc2ccc(F)cc2)c1,-,0,10µM,0,-
Cc1cccc(NC(=O)C(Cc2ccccc2)N2Cc3ccccc3C2=O)c1C (centres undefined),-,0,?,0,-
CCOC(=O)c1c(NC(=O)COc2ccc(OC)cc2)sc(C(=O)N(CC)CC)c1C,-,0,7.9µM,0,-
CC(C)NC(=O)COc1coc(CN2CCN(c3ccccc3F)CC2)cc1=O,-124,0,0,0,0
O=[N+]([O-])c1ccc(N2N=C(c3ccco3)CC2c2ccccc2)cc1 (centres undefined),0,0,0,0,0
CCCN1CCN(CCCNC(=S)Nc2ccc3nc(N4CCN(CC)CC4)cc(C)c3c2)CC1,0,?,?,?,0
CC(=O)c1ccc(OCc2cc(C(=O)N(C)Cc3ccccn3)no2)cc1,0,0,0,0,0
O=C(CN(Cc1ccc(Br)cc1)S(=O)(=O)c1ccccc1)NCc1ccccn1,0,0,0,0,0
CCn1cc(C(=O)NCCc2ccc(C)cc2)c(=O)c2cc(S(=O)(=O)N3CCc4ccccc4C3)ccc21,-,0,0,0,0
COC(=O)C(Cc1c[nH]c2ccccc12)NC(=O)COc1cccc(C)c1 (centres undefined),-,0,0,0,-
CC(C)[C@H](NC(=O)c1ccc([N+](=O)[O-])cc1Cl)C(=O)N1CCN(C/C=C/c2ccccc2)CC1,0,0,10µM,0,0
O=C(CC(c1ccccc1)c1cc(Br)ccc1O)N1CCCCC1 (centres undefined),0,0,10µM,0,0
CCCn1nc(C(=O)Nc2nc(-c3ccccn3)cs2)c2ccccc2c1=O,0,5.01µM,?,0,0
Cc1cc(C)cc(C(=O)NC(CC(N)=O)c2ccc(NCCN3CCCC3)c([N+](=O)[O-])c2)c1 (centres undefined),-89,0,0,0,0
CCc1cccc(C)c1NC(=O)Cn1cc2c(n1)CCCC2,-,0,?,0,-
COc1ccc(-c2cc3c(=O)n(CC(=O)NCc4cccnc4)nc(C)n3n2)cc1,-139.0,0,0,0,0
COc1ccc(NC(=O)C(c2ccc(Cl)cc2)C(C)C)cn1 (centres undefined),0,0,7.9µM,0,0
CCN(C(=O)c1ccccc1F)c1nc(-c2ccc(OC)cc2)cs1,0,0,?,0,0
O=C(CCC(=O)Nc1ccccc1)N/N=C/c1ccc2c(c1)OCO2,0,0,0,0,0
CC1CCc2[nH]c3ccc(C(=O)N4CCCC(C(F)(F)F)C4)cc3c2C1 (centres undefined),0,0,10µM,0,0
CC1CCN(S(=O)(=O)c2ccc3[nH]cc(C(=O)NCc4ccc(F)cc4)c(=O)c3c2)CC1,-,0,0,0,0
CCOC(=O)CSC1=C(C#N)C(c2ccccc2F)C(C(C)=O)=C(C)N1 (centres undefined),0,0,?,0,?
CC(C)c1ccc(NC(=O)c2cc(S(=O)(=O)NCc3ccccc3Cl)ccc2F)cc1,-,?,6.3µM,0,-
Cc1c(C(=O)NCc2cccc(Cl)c2)sc2nc[nH]c(=O)c12,-,0,0,0,-
CCCn1ncc(CN2CCC(C(=O)Nc3cccc(-c4cccc(F)c4)c3)CC2)c1C,0,?,?,0,0
Cc1nn(-c2ccccc2)c(C)c1C(=O)NCc1ccc(F)cc1,0,0,0,0,0
Cc1ccccc1-n1c(C)cc(/C=C(\C#N)C(=O)NCC2CCCO2)c1C (centres undefined),0,0,?,0,0
COc1nnc(-c2ccc(N3CCCCC3)c(NC(=O)c3ccccc3Cl)c2)c2ccccc12,-,0,3.55µM,0,-
CN1CCC(N(C)S(=O)(=O)c2ccc(NC(=O)COc3cccc(Cl)c3)cc2)CC1,0,0,2.8µM,0,0
